According to PubChem BioAssay:
For some of these results: Measured potencies and affinities stand elsewhere. Records with an inconclusive call do not appear. Calls of active or inactive are those of the source. Unless noted, how the calls were made is not given here.

Key:
[1] = HepG2 liver cancer cell viability effects, profiling panel, resazurin fluorescence, 24 h, PK04 Diversity Set (AID 1172); conditions: higher = more signal
[2] = basal S. cerevisiae growth modulation, no modifier, primary screen, OD600, strain BY4716, 24 h, basal condition (AID 1173); conditions: OD600, 24 h, higher = more signal, called active from +8 up or from −8 down
[3] = MM1S myeloma cell viability, profiling panel, resazurin fluorescence, basal, 24 h, PK04 Diversity Set (AID 1174); conditions: higher = more signal, called active from +8 up or from −8 down;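 further: MM1S multiple myeloma cell line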
[4] = target: Dihydroorotate dehydrogenase (quinone), mitochondrial (Plasmodium falciparum (isolate 3D7)) (UniProt Q08210); experiment: PfDHODH enzyme inhibitors, primary screen, biochemical, C-terminal His tag, absorbance 600 nm (AID 1175); conditions: DCIP absorbance 600 nm, higher = more signal, called active from +8 up or from −8 down;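 further: recombinant parasite enzyme with a five histidine tag at its C terminus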
[5] = P. aeruginosa biofilm formation inhibitors, primary screen, strain PAO1, LB-PBS medium, absorbance 600 nm (AID 1176); conditions: P. aeruginosa PAO1 growth/biofilm, A600, 12 h; higher = more signal
[6] = S. cerevisiae RM11-1a growth modifiers, primary screen, strain RM11-1a, OD600, basal, 24 h (AID 1177); conditions: OD600, 24 h, higher = more signal, called active from +8 up or from −8 down;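 further: cultures grown under basal conditions with no added stressor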
[7] = E. coli acrAB mutant growth effects, primary screen, E. coli filamentation inducers, strain DRC39, OD650, 24 h (AID 1178); conditions: higher = more signal, called active from +8 up or from −8 down;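 further: growth measured as culture turbidity by optical density at 650 nm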
[8] = E. coli acrAB mutant growth effects, primary screen, E. coli filamentation inducers, strain DRC39, OD650, 48 h (AID 1179);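 further: screen aims at cell division blockers that make cells filament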; conditions: E. coli DRC39 delta-acrAB growth, higher = more signal, called active from +8 up or from −8 down
[9] = RPMI8226 myeloma cell viability, profiling panel, resazurin fluorescence, basal, 24 h, PK04 Diversity Set (AID 1180); conditions: higher = more signal;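 further: RPMI8826 multiple myeloma cell line at 5000 cells per well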
[10] = target: E3 ubiquitin-protein ligase XIAP (Homo sapiens) (UniProt P98170); experiment: XIAP binders, primary screen, biophysical, small-molecule microarray, fluorescence 635 nm (AID 1181); conditions: small-molecule microarray binding, higher = more signal;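 further: score merges 667 nm emission and signal to noise over triplicate slides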
[11] = tested on: XIP peptide (Xip251-270) binding; experiment: small-molecule binders of XIP peptide, primary screen, biochemical, small-molecule microarray, fluorescence 635/667 nm, 0.1 µg/mL protein (AID 1182); conditions: fluorescent protein binding, 635 nm, higher = more signal, called active from +8 up or from −8 down
[12] = tested on: XIP peptide (Xip251-270); experiment: small-molecule binders of XIP peptide, primary screen, biochemical, small-molecule microarray, fluorescence 635/667 nm, 0.5 µg/mL protein (AID 1183); conditions: small-molecule microarray binding, fluorescence 635 nm; higher = more signal
[13] = Plasmodium falciparum growth inhibition, primary screen, strain 3D7, DAPI fluorescence, 100 nL (AID 1184);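 further: parasites grown inside human red blood cells in medium with human serum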; conditions: P. falciparum 3D7 growth, 3 d, higher = more signal
[14] = target: Homeobox protein Hox-A13 (Mus musculus) (UniProt Q62424); experiment: inhibitors of HoxA13-DNA binding, primary screen, biochemical, fluorescence polarization, labeled oligonucleotide (AID 1185); conditions: 15 min, higher = more signal, called active from +8 up or from −8 down
[15] = inhibitors of hydroxyurea-induced Chk1 phosphorylation, primary screen, imaging, HeLa, phospho-Chk1 antibody, percent positive cells (AID 1186); conditions: hydroxyurea-induced phospho-Chk1 immunofluorescence imaging, higher = more signal
[16] = inhibitors of hydroxyurea-induced Chk1 phosphorylation, primary screen, imaging, HeLa, phospho-Chk1 nuclear intensity (AID 1187); conditions: hydroxyurea-induced phospho-Chk1 immunofluorescence imaging, higher = more signal
[17] = Cryptococcus neoformans growth inhibition, dose response, Alamar Blue, cherry-picks (AID 686998;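 active means falling signal with fitted half-maximal potency no higher than twice the top valid tested dose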); conditions: 24 h; series mostly up to 35 µM
[18] = inducers of Cryptococcus neoformans cell lysis, dose response, AK release luminescence, cherry-picks (AID 687000;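 active means fitted dose curve reaches 40% lysis signal rise at or below the highest valid concentration tested for that sample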;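 further: luminescent detection of adenylate kinase leaking from lysed yeast; 0% = median neutral control signal and 100% = double that signal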); conditions: C. neoformans lysis, adenylate kinase release luminescence, 4 h, 100% = twice the neutral-control signal; series mostly up to 15 µM
[19] = HepG2 cell cytotoxicity, dose response, cytotoxicity control, cherry-picks, set 2 (AID 687002;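 active means a dose-response fit showing signal loss, with half-maximal concentration no higher than twice the top tested dose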); conditions: HepG2 viability, ATP luminescence (CellTiter-Glo), 48 h; series mostly up to 26 µM
[20] = HeLa cell cytotoxicity, dose response, cytotoxicity control, ATP luminescence, cherry-pick samples (AID 687004;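 active means a fitted half-maximal concentration no higher than twice the top valid tested dose, with signal falling as cells die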;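 further: 0% = neutral control median and -100% = staurosporine 10 µM control median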); conditions: HeLa viability, ATP luminescence (CellTiter-Glo), 48 h; series mostly up to 26 µM

Chain of E3 ubiquitin-protein ligase XIAP (Homo sapiens) (P98170 whole entry, looked up): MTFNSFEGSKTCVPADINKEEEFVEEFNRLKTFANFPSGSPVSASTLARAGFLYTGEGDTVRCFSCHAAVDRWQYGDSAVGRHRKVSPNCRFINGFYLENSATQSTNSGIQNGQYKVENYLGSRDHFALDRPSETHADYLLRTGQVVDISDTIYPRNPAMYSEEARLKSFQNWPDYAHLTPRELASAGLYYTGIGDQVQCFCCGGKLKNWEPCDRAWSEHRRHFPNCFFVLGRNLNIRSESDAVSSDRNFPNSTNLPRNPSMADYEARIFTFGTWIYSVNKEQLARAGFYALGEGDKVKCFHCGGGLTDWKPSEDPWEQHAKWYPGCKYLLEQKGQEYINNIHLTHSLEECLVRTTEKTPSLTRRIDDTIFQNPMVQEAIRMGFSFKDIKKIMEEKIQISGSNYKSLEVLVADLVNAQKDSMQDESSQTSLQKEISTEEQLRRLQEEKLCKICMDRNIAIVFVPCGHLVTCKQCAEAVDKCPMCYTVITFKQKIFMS
Chain of Homeobox protein Hox-A13 (Mus musculus) (Q62424 whole entry, looked up): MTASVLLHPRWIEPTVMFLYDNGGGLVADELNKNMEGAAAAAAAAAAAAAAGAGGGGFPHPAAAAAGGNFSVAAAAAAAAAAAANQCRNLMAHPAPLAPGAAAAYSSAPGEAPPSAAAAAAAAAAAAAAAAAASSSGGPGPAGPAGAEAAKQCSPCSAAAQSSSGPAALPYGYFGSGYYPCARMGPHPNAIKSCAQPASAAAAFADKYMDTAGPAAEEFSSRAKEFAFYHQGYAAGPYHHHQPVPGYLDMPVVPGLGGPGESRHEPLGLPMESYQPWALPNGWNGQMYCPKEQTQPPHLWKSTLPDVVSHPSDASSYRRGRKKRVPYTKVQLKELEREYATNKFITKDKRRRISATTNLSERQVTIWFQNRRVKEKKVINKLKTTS
Chain of Dihydroorotate dehydrogenase (quinone), mitochondrial (Plasmodium falciparum (isolate 3D7)) (Q08210 whole entry, looked up): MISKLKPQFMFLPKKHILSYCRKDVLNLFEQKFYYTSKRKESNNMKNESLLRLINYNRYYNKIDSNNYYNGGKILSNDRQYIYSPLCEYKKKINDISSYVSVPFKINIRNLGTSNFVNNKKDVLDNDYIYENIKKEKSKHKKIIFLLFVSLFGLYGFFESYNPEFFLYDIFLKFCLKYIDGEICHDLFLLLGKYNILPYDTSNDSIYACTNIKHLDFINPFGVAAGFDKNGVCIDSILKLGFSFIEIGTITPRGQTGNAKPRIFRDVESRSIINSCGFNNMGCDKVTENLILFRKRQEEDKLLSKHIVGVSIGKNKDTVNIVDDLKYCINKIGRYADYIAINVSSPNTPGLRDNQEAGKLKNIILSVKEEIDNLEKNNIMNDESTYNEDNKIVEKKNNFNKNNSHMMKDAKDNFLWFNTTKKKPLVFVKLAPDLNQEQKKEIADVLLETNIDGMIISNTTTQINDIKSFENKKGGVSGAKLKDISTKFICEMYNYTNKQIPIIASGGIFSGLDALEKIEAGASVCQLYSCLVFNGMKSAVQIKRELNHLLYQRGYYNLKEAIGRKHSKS

| Structure (SMILES) | z-score [1] | z-score [2] | z-score [3] | composite z-score [4] | z-score [5] | z-score [6] | z-score [7] | z-score [8] | z-score [9] | composite z-score [10] | composite z-score [11] | composite z-score [12] | z-score [13] | z-score [14] | z-score [15] | z-score [16] | outcome [17] | outcome [18] | outcome [19] | outcome [20] |
| --- | --- | --- | --- | --- | --- | --- | --- | --- | --- | --- | --- | --- | --- | --- | --- | --- | --- | --- | --- | --- |
| COCCOC(=O)N1C(=O)[C@@]2(c3cc(C#CCCO)ccc31)[C@H](c1ccc(OCCO)cc1)N1[C@H](c3ccccc3)[C@H](c3ccccc3)OC(=O)[C@H]1[C@@H]2C(=O)NC[C@H](O)c1ccccc1 | 0.542 | 1.64 (inactive) | -0.149 (inactive) | 1.06 (inactive) | 1.39 (inactive) | 2.33 (inactive) | 0.0733 (inactive) | -0.534 (inactive) | 0.471 | 0.106 | 0.405 (inactive) | 0.765 | -2.1 | -1.24 (inactive) | -0.234 (inactive) | -0.341 (inactive) |  |  |  |  |
| Cc1ccc(N2C(=O)c3ccccc3[C@](C)(C(=O)NCC(C)C)[C@@H]2c2ccc(CO)cc2)nc1 | 0.1 | 0.726 (inactive) | -0.558 (inactive) | 1.08 (inactive) | 0.14 (inactive) | 1.42 (inactive) | 0.401 (inactive) | -0.247 (inactive) | -0.481 | -0.0095 | -0.223 (inactive) | -0.662 | 0.11 | -2 (inactive) | 0.341 (inactive) | 0.123 (inactive) |  |  |  |  |
| COC(=O)C[C@H]1O[C@]2(C(=O)N(Cc3ccccc3)c3ccc(I)cc32)[C@@H](C)[C@@H]1[Si](C)(C)c1ccc(OC)cc1 | -0.583 | -2.01 (inactive) | -0.146 (inactive) | 0.94 (inactive) | -0.435 (inactive) | 0.765 (inactive) | -0.493 (inactive) | -0.598 (inactive) | -0.196 | -0.211 | -0.0923 (inactive) | -0.0988 | -3.07 | 1.04 (inactive) | -0.504 (inactive) | -0.584 (inactive) |  |  |  |  |
| COc1ccc([Si](C)(C)[C@@H]2[C@@H](CCO)O[C@]3(C(=O)N(Cc4ccc(NC(=O)[C@H](C)O)cc4)c4ccccc43)[C@H]2C)cc1 | -1.84 | -0.177 (inactive) | -6.71 (inactive) | -1.07 (inactive) | -0.717 (inactive) | 3.7 (inactive) | 1.26 (inactive) | 0.335 (inactive) | -5.69 | -0.0497 | 0.894 (inactive) | 0.752 | -2.79 | -4.05 (inactive) | -1.42 (inactive) | -1.27 (inactive) |  |  |  |  |
| N#Cc1ccc(NN2C(C(O)CCc3ccccc3)C=CC3C(=O)N(c4ccccc4)C(=O)C32)cc1 (stereo not drawn) | -0.618 | -0.333 (inactive) | -0.611 (inactive) | -2.09 (inactive) | 1.01 (inactive) | -1.97 (inactive) | 0.143 (inactive) | 0.7 (inactive) | -0.152 | -0.127 | 1.15 (inactive) | -0.279 | 0.484 | -4.3 (inactive) | -0.13 (inactive) | -0.424 (inactive) |  |  |  |  |
| COC(=O)[C@@]1(Cc2ccc(OC)cc2)[C@H]2c3cc(C(=O)N(C)C)n(Cc4ccc(C)c(F)c4F)c3C[C@H]2CN1C(=O)c1ccccc1 | 0.819 | 1.45 (inactive) | 0.468 (inactive) | 0.164 (inactive) | 0.0944 (inactive) | 2.26 (inactive) | 0.423 (inactive) | -0.373 (inactive) | 1.37 | 0.385 | -0.0903 (inactive) | 0.465 | -1.13 | -1.93 (inactive) | 0.758 (inactive) | 0.0937 (inactive) |  |  |  |  |
| CC(=O)NCCCC[C@@H]1NC(=O)[C@H]2C[C@@H](C(=O)NCCCCCCN(C)C)[C@@H](c3cccc(OCCO)c3)N2C1=O | -0.526 | -1.16 (inactive) | -0.143 (inactive) | -0.0259 (inactive) | 0.42 (inactive) | -0.0243 (inactive) | 0.617 (inactive) | -0.197 (inactive) | -0.696 | -0.0067 | 2.96 (inactive) | 0.882 | -0.0473 | -2.84 (inactive) | 0.181 (inactive) | 0.733 (inactive) |  |  |  |  |
| O=C1C2C=CC(C(O)C(c3ccccc3)c3ccccc3)N(Nc3ccc([N+](=O)[O-])cc3)C2C(=O)N1c1ccccc1 (stereo not drawn) | 0.867 | 0.852 (inactive) | 0.0597 (inactive) | 0.665 (inactive) | 0.89 (inactive) | 0.601 (inactive) | -1.12 (inactive) | 0.058 (inactive) | -1.03 | 0.0553 | -0.0268 (inactive) | 0.747 | 0.535 | -1.88 (inactive) | 0.349 (inactive) | 0.0443 (inactive) |  |  |  |  |
| NC(=O)NCC#Cc1ccc2c(c1)[C@]1(C(=O)N2)[C@H](C(N)=O)[C@H]2C(=O)O[C@H](c3ccccc3)[C@H](c3ccccc3)N2[C@@H]1c1ccccc1OCCO | 0.979 | -0.275 (inactive) | 0.369 (inactive) | -0.793 (inactive) | 0.75 (inactive) | 0.785 (inactive) | 0.285 (inactive) | 0.0072 (inactive) | 0.295 | 0.234 | 0.212 (inactive) | 0.473 | 0.257 | -4.44 (inactive) | 0.113 (inactive) | 0.158 (inactive) | inactive | inactive | inactive | inactive |
